{
  "source": "the supplement of paper PMC3545927",
  "sequences": {"B1": {"name": "HC699 (peptide)", "chain": "CAVCWTVYHGAGNASASA"}, "B2": {"name": "HC2239 (peptide)", "chain": "CAEVVTSTPVAGNASASA"}, "B3": {"name": "HC1910 (peptide)", "chain": "CATTPCSGVWAGNASASA"}, "B4": {"name": "HC2138 (peptide)", "chain": "CAETVVCCSMAGNASASA"}, "B5": {"name": "FS-460 (peptide)", "chain": "CALSRRLKRAAGNASASA"}, "B6": {"name": "HC490 (peptide)", "chain": "CARSELSPLLAGNASASA"}, "B7": {"name": "HC287 (peptide)", "chain": "CALPATQLRRAGNASASA"}, "B8": {"name": "HC1136 (peptide)", "chain": "CALTVTQLLRAGNASASA"}, "B9": {"name": "FS-3085 (peptide)", "chain": "CARSKRPPLVAGNASASA"}, "B10": {"name": "FS-2305 (peptide)", "chain": "CARSKRQLRRAGNASASA"}, "B11": {"name": "FS-3208 (peptide)", "chain": "CARSKRSRLLAGNASASA"}, "B12": {"name": "FS-1930 (peptide)", "chain": "CARSKRSALRAGNASASA"}, "B13": {"name": "HC1623 (peptide)", "chain": "CARSVRARLLAGNASASA"}, "B14": {"name": "FS-3086 (peptide)", "chain": "CARSKRRHRTAGNASASA"}},
  "molecular_target": "furin, P09958",
  "sequence (P09958 whole entry, the tested form may be a part)": "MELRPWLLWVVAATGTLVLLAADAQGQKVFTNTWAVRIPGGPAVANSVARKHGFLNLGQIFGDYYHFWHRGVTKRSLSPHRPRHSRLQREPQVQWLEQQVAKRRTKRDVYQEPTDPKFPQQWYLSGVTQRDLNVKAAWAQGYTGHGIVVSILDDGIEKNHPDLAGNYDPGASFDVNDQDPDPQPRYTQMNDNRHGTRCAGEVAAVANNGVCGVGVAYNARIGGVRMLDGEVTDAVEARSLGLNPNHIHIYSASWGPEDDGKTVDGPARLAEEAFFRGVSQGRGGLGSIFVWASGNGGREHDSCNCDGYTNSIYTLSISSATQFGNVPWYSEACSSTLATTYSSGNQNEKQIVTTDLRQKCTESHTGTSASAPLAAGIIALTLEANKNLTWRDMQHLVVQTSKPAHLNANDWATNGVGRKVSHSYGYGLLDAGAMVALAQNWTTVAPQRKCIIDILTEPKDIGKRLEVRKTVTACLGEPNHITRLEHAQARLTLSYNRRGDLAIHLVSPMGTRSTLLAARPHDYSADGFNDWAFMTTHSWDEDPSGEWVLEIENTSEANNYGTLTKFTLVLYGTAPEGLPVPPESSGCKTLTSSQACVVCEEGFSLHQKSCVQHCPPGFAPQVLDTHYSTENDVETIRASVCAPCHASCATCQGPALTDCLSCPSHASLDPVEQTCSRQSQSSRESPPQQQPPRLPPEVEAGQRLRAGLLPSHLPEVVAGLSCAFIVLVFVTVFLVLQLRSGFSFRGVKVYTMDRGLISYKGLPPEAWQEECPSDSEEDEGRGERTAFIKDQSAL",
  "test": "furin cleavage Z-score vs untreated control; higher = more cleavage, active = 3.5 or more, inactive = 1 or less, 8 variable residues between constant flanks",
  "outline": "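Peptides 8 residues long, fused to a cDNA oligonucleotide, were fixed to magnetic beads by the N-terminus and exposed to purified furin. The 0.01 ml reactions contained 50 mM HEPES pH 7.5 with CaCl2 and NaCl at 1:10 enzyme:substrate and ran 7.5, 15 or 30 min. For the cleavage Z-score, log counts of sequenced released DNA were compared with furin-free reactions, lowess-adjusted and scaled by median absolute deviation.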",
  "note": "The list shows a part of the results. The true hit rate is not given.",
  "data": [
    {"sequence": "B1", "values": [
      {"measurement": "furin cleavage Z-score", "setting": "7.5 min", "result": "-0.241 (inactive)"},
      {"measurement": "furin cleavage Z-score", "setting": "15 min", "result": 1.41},
      {"measurement": "furin cleavage Z-score", "setting": "30 min", "result": "-1.21 (inactive)"}
    ]},
    {"sequence": "B2", "values": [
      {"measurement": "furin cleavage Z-score", "setting": "7.5 min", "result": "-0.71 (inactive)"},
      {"measurement": "furin cleavage Z-score", "setting": "15 min", "result": "-0.517 (inactive)"},
      {"measurement": "furin cleavage Z-score", "setting": "30 min", "result": "-0.991 (inactive)"}
    ]},
    {"sequence": "B3", "values": [
      {"measurement": "furin cleavage Z-score", "setting": "7.5 min", "result": "-0.00612 (inactive)"},
      {"measurement": "furin cleavage Z-score", "setting": "15 min", "result": 1.65},
      {"measurement": "furin cleavage Z-score", "setting": "30 min", "result": "0.601 (inactive)"}
    ]},
    {"sequence": "B4", "values": [
      {"measurement": "furin cleavage Z-score", "setting": "7.5 min", "result": "0.723 (inactive)"},
      {"measurement": "furin cleavage Z-score", "setting": "15 min", "result": 1.46},
      {"measurement": "furin cleavage Z-score", "setting": "30 min", "result": "0.375 (inactive)"}
    ]},
    {"sequence": "B5", "values": [
      {"measurement": "furin cleavage Z-score", "setting": "7.5 min", "result": "12.9 (active)"},
      {"measurement": "furin cleavage Z-score", "setting": "15 min", "result": "10.6 (active)"},
      {"measurement": "furin cleavage Z-score", "setting": "30 min", "result": "7.76 (active)"}
    ]},
    {"sequence": "B6", "values": [
      {"measurement": "furin cleavage Z-score", "setting": "7.5 min", "result": "0.997 (inactive)"},
      {"measurement": "furin cleavage Z-score", "setting": "15 min", "result": "-1.17 (inactive)"},
      {"measurement": "furin cleavage Z-score", "setting": "30 min", "result": "0.877 (inactive)"}
    ]},
    {"sequence": "B7", "values": [
      {"measurement": "furin cleavage Z-score", "setting": "7.5 min", "result": "-0.751 (inactive)"},
      {"measurement": "furin cleavage Z-score", "setting": "15 min", "result": "-1.22 (inactive)"},
      {"measurement": "furin cleavage Z-score", "setting": "30 min", "result": "-0.432 (inactive)"}
    ]},
    {"sequence": "B8", "values": [
      {"measurement": "furin cleavage Z-score", "setting": "7.5 min", "result": "-0.529 (inactive)"},
      {"measurement": "furin cleavage Z-score", "setting": "15 min", "result": 1.28},
      {"measurement": "furin cleavage Z-score", "setting": "30 min", "result": "-0.0718 (inactive)"}
    ]},
    {"sequence": "B9", "values": [
      {"measurement": "furin cleavage Z-score", "setting": "7.5 min", "result": "-1.04 (inactive)"},
      {"measurement": "furin cleavage Z-score", "setting": "15 min", "result": 1.04},
      {"measurement": "furin cleavage Z-score", "setting": "30 min", "result": "0.266 (inactive)"}
    ]},
    {"sequence": "B10", "values": [
      {"measurement": "furin cleavage Z-score", "setting": "7.5 min", "result": "5.77 (active)"},
      {"measurement": "furin cleavage Z-score", "setting": "15 min", "result": "8.83 (active)"},
      {"measurement": "furin cleavage Z-score", "setting": "30 min", "result": "9.3 (active)"}
    ]},
    {"sequence": "B11", "values": [
      {"measurement": "furin cleavage Z-score", "setting": "7.5 min", "result": 2.35},
      {"measurement": "furin cleavage Z-score", "setting": "15 min", "result": "5.37 (active)"},
      {"measurement": "furin cleavage Z-score", "setting": "30 min", "result": "6.91 (active)"}
    ]},
    {"sequence": "B12", "values": [
      {"measurement": "furin cleavage Z-score", "setting": "7.5 min", "result": "8.67 (active)"},
      {"measurement": "furin cleavage Z-score", "setting": "15 min", "result": "9.74 (active)"},
      {"measurement": "furin cleavage Z-score", "setting": "30 min", "result": "9.58 (active)"}
    ]},
    {"sequence": "B13", "values": [
      {"measurement": "furin cleavage Z-score", "setting": "7.5 min", "result": "-0.453 (inactive)"},
      {"measurement": "furin cleavage Z-score", "setting": "15 min", "result": "0.839 (inactive)"},
      {"measurement": "furin cleavage Z-score", "setting": "30 min", "result": "-0.225 (inactive)"}
    ]},
    {"sequence": "B14", "values": [
      {"measurement": "furin cleavage Z-score", "setting": "7.5 min", "result": "5.67 (active)"},
      {"measurement": "furin cleavage Z-score", "setting": "15 min", "result": "4.65 (active)"},
      {"measurement": "furin cleavage Z-score", "setting": "30 min", "result": "6.42 (active)"}
    ]}
  ]
}
